Laboratory results published in PMC7819943, “Rice protein-binding microarrays: a tool to detect cis-acting elements near promoter regions in rice”.
Whole data set: some 35,000 sequences, median “fluorescence intensity (a.u.)” near 10,000, cut for the highest 2% near 52,000. Shown is part of a subset that was picked to be rich in the highest values.

Biological target: T1, OsWOX13 (Oryza sativa, UniProt Q5QMM3 1-267)
T1 sequence: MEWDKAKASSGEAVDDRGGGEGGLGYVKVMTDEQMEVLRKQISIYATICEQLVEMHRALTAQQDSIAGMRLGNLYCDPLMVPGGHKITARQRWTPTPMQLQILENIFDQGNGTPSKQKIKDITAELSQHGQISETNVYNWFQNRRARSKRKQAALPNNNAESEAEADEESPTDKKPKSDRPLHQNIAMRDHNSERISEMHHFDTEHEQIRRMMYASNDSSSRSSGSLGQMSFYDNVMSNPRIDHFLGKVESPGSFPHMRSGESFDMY
Experiment: protein-binding microarray (RPBM); PBS, 2% BSA, 51.3 ng/ul salmon testes DNA, 50 uM zinc acetate, 200 nM TF, 25 C, 1 h; high values mean tight binding
Conditions: protein: recombinant; tags: N-terminal polyhistidine and DsRed monomer fusion (pET32a); label: CyDye5-dUTP incorporated in the synthesized complementary strand; 3' TTTTT single-stranded linker to array surface; dsDNA, one strand shown
How it was run: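 Ni–NTA purification followed expression in E. coli BL21-CodonPlus of transcription factors fused N-terminally to a polyhistidine tag and DsRed. At 200 nM in PBS with 2% BSA, salmon testes DNA and 50 µM zinc acetate, the protein was incubated for 1 h at 25 °C with a custom Agilent array that had been primer-extended with Cy5-dUTP and blocked with 2% BSA. After washing, the array was read on an Axon 4000B scanner. The binding signal is per-feature fluorescence intensity in arbitrary units.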

Sequence	binding signal
TTGATTAATTTATTTATAGTTTTGTGAAAGTTTGCGCCGTCGGAGTCACCTAGTGCAG	57900 fluorescence intensity (a.u.)
ATTCTCTCTTTTGCTCGCTTTGTTCCCTTTTCTTTCTTTTCGGAGTCACCTAGTGCAG	3770 fluorescence intensity (a.u.)
AAAATATATAATTATTATTTATTTTATTATGACATGATATCGGAGTCACCTAGTGCAG	17400 fluorescence intensity (a.u.)
GTTGATGTGATGGAAAATGACTGAAGATTGGATCTAAACTCGGAGTCACCTAGTGCAG	31100 fluorescence intensity (a.u.)
TTCCGATTATTATTTGTATTTATTAATTTAGGATTTCTCTCGGAGTCACCTAGTGCAG	8170 fluorescence intensity (a.u.)
TGGTTAATTTAGCTTCTCCCCTTTCTCGTGTCCTTAGATTCGGAGTCACCTAGTGCAG	10200 fluorescence intensity (a.u.)
CCTGATTAATTGTTAATTTTGCTGATGCAGCTGTTGCTTGCGGAGTCACCTAGTGCAG	65000 fluorescence intensity (a.u.)
TCGGTCTGCAAACAAATTGATTGATTTGTTTTCCTTTTGCCGGAGTCACCTAGTGCAG	47100 fluorescence intensity (a.u.)
CGATGATTGTAATCTCATTGAACAGATGATCCTTCAGGATCGGAGTCACCTAGTGCAG	52400 fluorescence intensity (a.u.)
CATGATTAGCCATAAGTGCTACAGTAACCCACATGTGCTACGGAGTCACCTAGTGCAG	34300 fluorescence intensity (a.u.)
GTAGCAAATTTACAAATTTGCAGGGCTAGCTGTTGCGGTGCGGAGTCACCTAGTGCAG	11100 fluorescence intensity (a.u.)
AGATCTGATTGATATTGATCCATCGCCGATCGATTGATCACGGAGTCACCTAGTGCAG	53800 fluorescence intensity (a.u.)
TTCTCTAGCCCTAAATATGCCGAAGAATATTCCATGTCTCCGGAGTCACCTAGTGCAG	64900 fluorescence intensity (a.u.)
TATTCAAATCATTTAAGTAATTATTTATTCTTTTCATATCCGGAGTCACCTAGTGCAG	10000 fluorescence intensity (a.u.)
ACATTGACACCAATCTTGAACATAATAGCGCATTACAGTACGGAGTCACCTAGTGCAG	7300 fluorescence intensity (a.u.)
AATTTTCTTATGATTAGCATTTCTATTGCTATTAGATGATCGGAGTCACCTAGTGCAG	8930 fluorescence intensity (a.u.)
TTGGTTGGTTGGTTGATTGCTCGCGCCCCGCGCGGTTGCGCGGAGTCACCTAGTGCAG	6680 fluorescence intensity (a.u.)
GCAATAATAATTACTGATAGCCACCACTATCAATAATAATCGGAGTCACCTAGTGCAG	12600 fluorescence intensity (a.u.)
AATGCTTGATTGCACTTCGCTGTTCAGTTCATCATGCCTACGGAGTCACCTAGTGCAG	27400 fluorescence intensity (a.u.)
AGGCTAATTAACAGAGAGGGGACAATATGCAACAACGTATCGGAGTCACCTAGTGCAG	24000 fluorescence intensity (a.u.)
TATGATTCTTTTCTAAAAGATTGATACGACATATCAATATCGGAGTCACCTAGTGCAG	5300 fluorescence intensity (a.u.)
AAGTCTAATTAATTCATAATTAGCACATGTTTACTGTAGCCGGAGTCACCTAGTGCAG	53800 fluorescence intensity (a.u.)

Sequence	binding signal
TTTTGATTGACAGCGGAAATTACTCGATATTGTTCTTCAACGGAGTCACCTAGTGCAG	64300 fluorescence intensity (a.u.)
TCTATAAATTGAACATGTTTCAAACCAGGCTTGCAAGTTGCGGAGTCACCTAGTGCAG	15500 fluorescence intensity (a.u.)
TCTCTATAATTAAACATTCCAATTTCGAAAATGTTGTTAGCGGAGTCACCTAGTGCAG	8580 fluorescence intensity (a.u.)
AACCGAAAATTATTATTTTAATCGGCGTGGTGTCCACTGGCGGAGTCACCTAGTGCAG	4880 fluorescence intensity (a.u.)
CAAATGAGCTAATACTTAATTAATAATGCGCTAATGGATCCGGAGTCACCTAGTGCAG	4340 fluorescence intensity (a.u.)
ACATTAACAAACTCTATCTTAACATTTAGATGCAAGAGCCCGGAGTCACCTAGTGCAG	3790 fluorescence intensity (a.u.)
ATACATTAATTTGATGCCCCAATAGAAGCACGCCAATCATCGGAGTCACCTAGTGCAG	12000 fluorescence intensity (a.u.)
TACTAATCATAGACTAATTAGGCTCAAAAGATTCGTCTCACGGAGTCACCTAGTGCAG	31300 fluorescence intensity (a.u.)
TGCTAAAATTTTGACAATATTGTTAACTTGCTCTAGTTTACGGAGTCACCTAGTGCAG	6920 fluorescence intensity (a.u.)
AAACTTGATGGAATTCTTTAAATGTTCGATTGCTGGAGAGCGGAGTCACCTAGTGCAG	16700 fluorescence intensity (a.u.)
CTTAATTAGCTCTAGCGAGCTAGCTAGCTTGCTCTGTCTTCGGAGTCACCTAGTGCAG	24200 fluorescence intensity (a.u.)
CCAGTCAAGGGAACAGATTGACCAATCGTTCACACCAGTGCGGAGTCACCTAGTGCAG	18400 fluorescence intensity (a.u.)
TTGATTGGGTCTGTGGTGGAACAGGACGATCATACATCACCGGAGTCACCTAGTGCAG	21000 fluorescence intensity (a.u.)
TGGTGGTGGTGGTGGTAGGGTTAGGGGTAGGAGGGGTCTCCGGAGTCACCTAGTGCAG	8890 fluorescence intensity (a.u.)
GCTCGATTGCCTTTTCATCATTCACATTGTTCTTCTTCTTCGGAGTCACCTAGTGCAG	11600 fluorescence intensity (a.u.)
GTGCCATTAATTTTGACTACTACTTGTGTGTCCTATCAAACGGAGTCACCTAGTGCAG	7280 fluorescence intensity (a.u.)
TTTTCTGGTGGCAAGATGATTGAGATATACACCTTGAAGTCGGAGTCACCTAGTGCAG	7690 fluorescence intensity (a.u.)
AGGTGATCATGCAAGGTAGTCAACAGTGTACTGCTAGTTACGGAGTCACCTAGTGCAG	53800 fluorescence intensity (a.u.)
TACGGCTAATTATGGACTAATTAGACTCAAAAGATTCATGCGGAGTCACCTAGTGCAG	53800 fluorescence intensity (a.u.)
TGAAAGTAATTTGATGCTATAAGTCAAAGTTAAAGAGATGCGGAGTCACCTAGTGCAG	3500 fluorescence intensity (a.u.)
CTTTGTAGACTGACAGTGATAGTATTGTACTGCTATACGTCGGAGTCACCTAGTGCAG	9250 fluorescence intensity (a.u.)
